Source: PubChem BioAssay
MCF10A rereplic: DNA re-replication induction in MCF 10a cells | 2.9% of 350,000 active | Potency, µM (doses to about 46.1 µM), inactives show at the highest dose activity, positive = re-replication, actives largely listed as activators | MCF 10A DNA re-replication, Hoechst nuclear intensity, 48 h; note: % of control where 0% means no effect; nearly all actives have a fitted effect of over 50% in size
SW480 rereplic: inducers of DNA re-replication in SW480 colon cancer cells. 1.8% of 340,000 active. Potency, µM (highest dose often 46.1 µM), without a hit: top-dose re-replication activation, hits mostly activators. SW480 DNA re-replication, Hoechst DNA content imaging, 48 h. AID 624297; note: % of control where 0% means no effect; nearly all actives have a fitted effect of over 55% in size
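Quantitative HTS format with DMSO vehicle controls; 48 hr drug incubation at 37 C, then 40 min Hoechst staining and scanning imager measurement at 405 nm excitation.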
TSG101-PTAP inh: blocks PTAP/TSG101 interaction to inhibit HIV-1 budding. Potency, µM (series often up to 115 µM), for inactives: top-dose activity change, negative = inhibition, usual class: inhibitors. Fluorescence polarization, FITC-PTAP peptide / Tsg101 binding. 340,000 tested, under 10 active. Q99816. AID 493005; active = well fitted inhibition curve with a large enough effect in the main read-out, with a control signal flat, not every such curve was filed as active; inconclusive = small, poorly fitted or top-dose-only effect, or effect the other way, or a change in a side signal; inactive = no such curve, though single readings can be large or run the other way; note: % of control where 0% means no effect
Target sequence (Q99816 whole entry, looked up): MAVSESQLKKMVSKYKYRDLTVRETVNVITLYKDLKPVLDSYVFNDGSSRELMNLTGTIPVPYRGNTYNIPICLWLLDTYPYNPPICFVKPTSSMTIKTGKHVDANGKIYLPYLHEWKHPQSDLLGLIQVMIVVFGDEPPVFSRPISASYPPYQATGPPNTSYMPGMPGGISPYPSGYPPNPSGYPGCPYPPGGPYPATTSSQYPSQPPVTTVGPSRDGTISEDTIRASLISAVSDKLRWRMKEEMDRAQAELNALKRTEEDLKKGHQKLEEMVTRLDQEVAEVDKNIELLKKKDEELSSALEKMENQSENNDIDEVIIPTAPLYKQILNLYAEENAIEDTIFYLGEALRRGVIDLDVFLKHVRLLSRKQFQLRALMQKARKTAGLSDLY
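Steps: Tsg101 binding domain dispensed (10 uM final), compounds pinned in DMSO, FITC-labeled PTAP-motif peptide added (50 nM final); after 20 min binding at room temperature, polarization measured.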
PINK1 expr mod: modulators of PINK1 expression; PINK1 immunofluorescence, high-content cytometry, 24 h; Potency, µM (top dose mostly 76.6 µM), for the others: top-dose activation (PINK1 increase), actives largely listed as activators; 0.2% of 410,000 active; active = well fitted activation curve with a large enough effect; inconclusive = small, poorly fitted or top-dose-only effect; cell line not stated here; note: % of control where 0% means no effect; nearly all actives have a fitted effect of over 65% in size
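Readout is PINK1 immunofluorescence, quantified alongside mitochondrial, cell and nuclear markers by laser-scanning microplate cytometry. Cells from a stable line were exposed to compound titrations (5 concentrations) for 24 hours, with CCCP controls.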
KB-V1 MDR tox: KB-V1 MDR subline cytotoxicity; KB-V1 MDR cells viability, CellTiter-Glo, 72 h; AID 1347076; 3.4% of 400,000 active; Potency, µM (highest dose often 46.1 µM), most hits filed as cytotoxic; note: % is set by controls: 0 for no effect and ±100 for the full control effect; nearly all actives have a fitted effect of over 60% in size
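KB-V1 MDR subline cells in DMEM (phenol-red free, 10% FBS) exposed to compounds in qHTS concentration series for 72 h at 37 degrees C. Viability read by CellTiter-Glo luminescence; concentration-effect curves fitted after normalization and correction.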
KB-3-1 cytotox: kills parental KB-3-1 adenocarcinoma cells | AID 1347075 | KB-3-1 viability, CellTiter-Glo ATP luminescence, 72 h | Potency, µM (doses to about 46.1 µM), usual class: cytotoxic | 1.4% of 400,000 active; note: % is set by controls: 0 for no effect and ±100 for the full control effect; nearly all actives have a fitted effect of over 60% in size
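72 h, 37 °C compound treatment of KB-3-1 parental cells; CellTiter-Glo added, 10 min, luminescence read. Data corrected against DMSO-only plates and normalized before curve fitting.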
* hit, by the source's call; i = inactive; ? = inconclusive; . = no result shown; [ ] = remark or other dose. Rows were chosen to be rich in hits. Some 6.8% of all compounds tested hit in one or more screens of this group. Unless noted, calls come from the whole dose curve; as a rule, active = well fitted curve in the direction sought with a large enough effect; inconclusive = small, poorly fitted or top-dose-only effect, or another doubt; inactive = no such curve, though single readings can be large; an effect the other way counts as inactive or inconclusive. Potency is the fitted concentration of half-maximal effect.

SMILES	MCF10A rereplic	SW480 rereplic	TSG101-PTAP inh	PINK1 expr mod	KB-V1 MDR tox	KB-3-1 cytotox
CC1CN(C(=O)Nc2ccc(C(=O)NCCc3ccccc3)cc2)c2ccccc2S1 (stereo unspecified)	.	.	.	-2.0%	?	i
COc1cccc(-c2cc(C(=O)Nc3cc(OC)c(OC)c(OC)c3)no2)c1	3.66µM*	?	-3.7%	11.2µM*	3.66µM*	?
CC(C)CCNC(=O)c1cccc(S(=O)(=O)N2CCc3ccccc32)c1	14.7%	14.9%	-3.9%	-0.3%	i	i
CC1=CC(C)C(/C=N/n2cnnc2)C(C)C1 (stereo unspecified)	0.6%	-5.4%	-6.2%	0.5%	i	i
Cc1cccc(N2CCN(C(=O)Cc3ccc(-n4c(=O)[nH]c5ccsc5c4=O)cc3)CC2)c1C	?	-2.6%	0.0%	-1.0%	14.6µM*	i
COc1ccc(S(=O)(=O)N2CCCCCC2)cc1C(=O)N(C)Cc1ccc(Cl)cc1Cl	2.06µM*	-23.6%	-8.3%	3.8%	i	?
COc1ccc(S(=O)(=O)N(C)C)cc1NCC(=O)Nc1ccc(Br)c(C)c1	2.6%	2.7%	-4.2%	0.0%	7.31µM*	i
CN(C)c1cnn(-c2ccccc2)c(=O)c1Cl	-42.5%	-12.8%	-1.5%	1.0%	i	i
CCC(CC)C(=O)Nc1cccc(C(=O)N2CCCCCC2)c1	20.6µM*	?	-13.1%	.	?	i
CN(CC(=O)Nc1cccc(F)c1)C(=O)c1ccc(C2SCCS2)cc1	19.7%	-12.5%	0.4%	0.9%	18.4µM*	?
O=C(/C=C/c1ccc(Cl)cc1)Nc1ccc(CN2CCOCC2)cc1	15.9%	?	1.3%	3.8%	i	?
COc1cc(-c2nnc(SCC(=O)NC(C)C)o2)cc(OC)c1OC	.	.	.	0.9%	?	i
COc1ccc(S(=O)(=O)Nc2ccccc2OC)cc1NC(=O)CC1CC2CCC1C2 (stereo unspecified)	?	5.4%	-1.1%	0.7%	20.6µM*	i
Cc1ccc2c(c1)[C@H]1[C@H](CO2)[C@H](c2ccccc2)[C@]2(C)C(=O)Nc3ccc(F)cc3C(=O)N12	3.26µM*	5.8µM*	-5.2%	5.2%	?	?
O=C(CN1C(=O)C2(SCC(=O)N2c2ccc(F)c(F)c2)c2ccccc21)Nc1ccccc1F (stereo unspecified)	.	.	.	-4.9%	i	i
CCN(CC)CCNC(=O)Cn1cnc2sc(C)c(S(=O)(=O)N3CCN(c4ncccn4)CC3)c2c1=O	-4.6%	0.6%	-14.0%	-0.3%	i	i
COC(=O)[C@@]12C[C@@H](CC(=O)NCc3cccc4ccccc34)C(=O)N(CCc3ccc(OC)c(OC)c3)C1=CCC(C)(C)C2	.	.	.	.	23.1µM*	?
COCCn1c(-c2cccs2)nc2nc3ccccc3nc21	?	7.31µM*	-1.8%	-0.3%	i	i
O=C(O)Cc1sc(Nc2ccc(F)cc2)nc1-c1cccs1	20.6µM*	16.2%	-5.7%	-0.3%	i	i
Cn1cc(-c2nc3cnc(N4CCOCC4)nc3n(CCC#N)c2=O)c2ccccc21	.	.	.	5.7%	.	.
O=S(=O)(c1ccc(N2CCN(S(=O)(=O)c3ccc4c(c3)OCCO4)CC2)nc1)N1CCCC1	17.7%	0.3%	-1.7%	-0.9%	8.2µM*	?
COc1cc(OC)cc(C(=O)Nc2ccc(S(=O)(=O)N3CCCCC3c3cccnc3)cc2)c1 (stereo unspecified)	.	.	.	0.2%	.	.
COc1ccccc1-n1c(=S)sc2c(=O)n(Cc3ccco3)c(SC)nc21	7.5%	7.2%	.	2.8%[38.3 µM]	14.6µM*	i
O=C(c1oc2ccccc2c1N1CCCCC1)N1CCCCC1	-1.0%	0.3%	.	-1.5%[38.3 µM]	14.6µM*	i
CCOc1ncccc1C(=O)N1CCCSC1=Nc1ccc(C(C)=O)cc1	0.92µM*	8.2%	-7.1%	1.3%	i	i
SMILES	MCF10A rereplic	SW480 rereplic	TSG101-PTAP inh	PINK1 expr mod	KB-V1 MDR tox	KB-3-1 cytotox
O=c1oc2ccccc2c(O)c1Cc1cc(Cl)c2cccnc2c1O	5.8µM*	?	-5.9%	13.4%	?	16.4µM*
CC(=O)c1ccccc1NS(=O)(=O)c1c(C)nn(-c2ccccc2)c1C	15.0%	-7.4%	-0.5%	1.9%[38.3 µM]	9.2µM*	i
Cc1cc(C)c(S(=O)(=O)NCCc2sc(-c3cccnc3)nc2C)c(C)c1	.	.	.	-1.7%	?	i
CCOc1ccc(-c2csc(-c3c(N)c(C(=O)c4ccc5c(c4)OCO5)n4ccccc34)n2)cc1	.	.	.	1.1%	?	i
Cc1cc(=O)[nH]c(SCCCOc2ccc(F)cc2)n1	1.4%	-5.3%	-13.7%	-0.4%[38.3 µM]	18.4µM*	i
COc1ccccc1NC(=O)CSc1nc2c(oc3ccccc32)c(=O)n1-c1ccc(C)cc1	.	.	.	0.8%	?	i
Cc1ccc(Cl)cc1NC(=O)CN1C(=O)NC2(CCCCCC2)C1=O	1.1%	-1.4%	0.2%	3.7%	20.6µM*	i
COc1ccc(OC)c(NS(=O)(=O)c2ccc(NC(=O)c3ccc(NS(C)(=O)=O)cc3)cc2)c1	?	-97.6%	0.3%	6.6%	i	16.4µM*
Cc1ccc(C2=Nc3ccccc3NC(c3ccncc3)=N2)cc1	.	.	.	-0.9%	i	i
O=C(c1cccc(F)c1)N1CCC2(CCCN(C(c3ccccc3)c3ccccc3)C2)CC1	.	.	.	14.6%	.	.
COc1ccc(CN(C)C(=O)c2cccc(S(=O)(=O)N3CCc4ccccc43)c2)c(OC)c1	8.3%	?	1.0%	-0.2%	?	18.4µM*
CC(C)CCNC(=O)C12CN(Cc3ccccc3)CC1C(c1ccc([N+](=O)[O-])cc1)=NO2 (stereo unspecified)	-6.6%	-2.5%	-3.0%	-0.4%	i	?
CCN(Cc1ccncc1)Cc1ccc2c(c1)CN(C(=O)c1ccc(OC)cc1)CCO2	.	.	.	-0.8%	.	.
COc1ccccc1-c1cc(C(=O)Nc2cc(C)nn2-c2ccccc2)no1	1.3µM*	21.0%	-3.7%	?	6.51µM*	5.17µM*
COC(=O)c1ccc(CN2CCC3(CCC(CNC(=O)c4ccco4)O3)CC2)cc1 (stereo unspecified)	.	.	.	1.8%	.	.
O=C(/C=C/c1ccc(F)cc1)c1ccc(N2CCOCC2)cc1	?	?	3.5%	16.0%	i	i
